# Experimental data taken from PubChem BioAssay.
# Records with an inconclusive call do not appear. Calls of active or inactive are those of the source. Unless noted, how the calls were made is not given here.
# Experiments:
# [1] = molecular target: Mitogen-activated protein kinase 7 (Homo sapiens) (UniProt Q13164); assay: ERK5 transactivation activators in reporter cells, primary screen, cell-based, HTS (AID 1508626;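 active means luciferase signal above three times the same-plate solvent-only control wells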;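 further: luciferase driven by Gal4-ERK5 fusion binding five Gal4 sites before minimal TATA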); conditions: HeLa Gal4-ERK5 transactivation, 18 h, at 5 µM, stronger effect = higher value
# Chain of Mitogen-activated protein kinase 7 (Homo sapiens) (Q13164 whole entry, looked up, the tested form may be a part): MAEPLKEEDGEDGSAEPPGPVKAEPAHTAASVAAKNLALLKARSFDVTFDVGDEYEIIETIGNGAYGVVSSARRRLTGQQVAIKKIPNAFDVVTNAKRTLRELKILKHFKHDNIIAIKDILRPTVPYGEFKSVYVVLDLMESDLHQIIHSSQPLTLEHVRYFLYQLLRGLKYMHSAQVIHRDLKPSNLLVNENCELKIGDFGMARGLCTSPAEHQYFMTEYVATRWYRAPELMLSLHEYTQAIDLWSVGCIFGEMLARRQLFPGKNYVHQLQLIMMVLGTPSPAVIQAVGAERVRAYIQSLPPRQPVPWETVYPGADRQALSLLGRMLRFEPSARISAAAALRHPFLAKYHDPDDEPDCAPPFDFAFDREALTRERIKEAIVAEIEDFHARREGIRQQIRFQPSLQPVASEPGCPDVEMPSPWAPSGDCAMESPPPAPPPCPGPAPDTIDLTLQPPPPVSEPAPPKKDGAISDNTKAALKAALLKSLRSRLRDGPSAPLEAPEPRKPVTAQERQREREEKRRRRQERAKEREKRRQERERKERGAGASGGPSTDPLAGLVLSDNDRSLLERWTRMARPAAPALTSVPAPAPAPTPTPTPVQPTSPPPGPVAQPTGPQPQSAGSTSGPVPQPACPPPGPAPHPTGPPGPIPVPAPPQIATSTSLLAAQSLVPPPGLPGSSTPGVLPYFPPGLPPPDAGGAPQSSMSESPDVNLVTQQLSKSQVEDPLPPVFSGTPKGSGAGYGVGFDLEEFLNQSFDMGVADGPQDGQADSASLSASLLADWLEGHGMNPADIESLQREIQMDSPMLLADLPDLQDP
# [2] = hESC survival regulators, cell-based (AID 493140); conditions: human embryonic stem cell survival screen; stronger effect = higher value;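 further: cells exposed to compounds for four days before counting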
# [3] = circadian clock period modulators, cell-based, LOPAC library, luminescence reporter (AID 2774); conditions: circadian reporter cells, at 7 µM, actives lie on both sides;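 further: values are relative to mean of DMSO wells on each plate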
# [4] = test system: Hepatitis C virus NS3 helicase; assay: HCV NS3 helicase inhibitors, primary screen, biochemical, fluorescence polarization, LOPAC1280 library (AID 687035; in the data active means inhibition above about 37%); conditions: Purified HCV NS3 helicase, Cy5-dT15 ssDNA binding fluorescence polarization; stronger effect = higher value; concentration not given here
# [5] = Cy5 fluorescence quenching or enhancement artefacts, artefact control for HCV NS3 helicase inhibitor project, biochemical, LOPAC1280 (AID 687037); conditions: Cy5-DNA-NS3h complex fluorescence interference counterscreen
# [6] = growth inhibition of DIPG glioma cells, dose response, cell-based, SU-DIPG-IV, MIPE4.0, CellTiter-Glo, qHTS (AID 1347063; cut-off not given, nearly all actives have AC50 up to about 30 µM;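 further: compound exposure lasted 48 hours before the viability readout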); conditions: SU-DIPG-IV viability, CellTiter-Glo ATP luminescence
# [7] = growth inhibition of DIPG glioma cells, dose response, cell-based, SU-DIPG-XIII, MIPE5.0, CellTiter-Glo, qHTS (AID 1347064; cut-off not given, nearly all actives have AC50 up to about 23 µM); conditions: SU-DIPG-XIII viability, CellTiter-Glo ATP luminescence
# [8] = viability loss in pontine glioma line – cell-based, SU-DIPG-XXV, MIPE5.0, CellTiter-Glo, qHTS, dose response (AID 1347065; cut-off not given, nearly all actives have AC50 up to about 26 µM;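 further: cells exposed to compound for 48 hours before ATP readout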); conditions: CellTiter-Glo ATP luminescence
# [9] = SU-DIPG-VI glioma cell viability, MIPE4.0 library, CellTiter-Glo luminescence, qHTS (AID 1347066; cut-off not given, nearly all actives have AC50 up to about 30 µM;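 further: cells exposed to compound for 48 hours before readout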); conditions: CellTiter-Glo ATP luminescence
# [10] = JHH-DIPG-1 glioma cell viability, MIPE5.0 library, CellTiter-Glo luminescence, qHTS (AID 1347067; cut-off not given, nearly all actives have AC50 up to about 26 µM;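 further: cells exposed to compound for 48 hours before readout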); conditions: JHH-DIPG-1 glioma viability, CellTiter-Glo ATP luminescence
# [11] = phospholipid biosynthesis inhibitors in animal cells, primary screen, cell-based, LOPAC library, screen 4 (AID 1347384); conditions: phospholipid biosynthesis inhibition screen, at 10 µM
# [12] = modifiers of HSF1 nuclear foci, imaging, Selleck Cancer Library (AID 1347162; in the data active means plate-normalised HSF1 focus index below about 0.46); conditions: human cells, at 10 µM; SSMD: measured here: HSF1 foci SSMD mean; cell count: measured here: cell number; plate-normalised HSF1 focus index: stronger effect = lower value
# [13] = LFS_MB_P medulloblastoma growth inhibition, cell-based, chromothripsis tumors, cisplatin or BGB combos (AID 1671449; in the data active means inhibition above about 80%;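 further: cells exposed for 96 hours; 0% = vehicle DMSO and 100% = killing by high DMSO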); conditions: LFS_MB_P medulloblastoma cells
# [14] = HDN33 neuroblastoma growth inhibition, cell-based, chromothripsis tumors, cisplatin or BGB combos (AID 1671450; in the data active means inhibition above about 80%;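 further: cells exposed to compound for four days; 0% = vehicle DMSO and 100% = cell killing by high DMSO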); conditions: HDN33 neuroblastoma cells, stronger effect = higher value
# [15] = ICB984 medulloblastoma cell growth inhibition, synergistic combos for chromothripsis tumors, cisplatin or BGB combos (AID 1671451); conditions: ICB984 medulloblastoma cells, drug combinations, stronger effect = higher value;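 further: cells exposed for 96 hours before readout; 0% = vehicle DMSO and 100% = killing by high DMSO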
# [16] = HTB85 osteosarcoma cell growth inhibition, synergistic combos for chromothripsis tumors, BGB or cisplatin IC20 combos (AID 1671453; in the data active means inhibition above about 80%;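 further: cells exposed for 96 hours before readout; 0% = vehicle DMSO and 100% = high DMSO killing control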); conditions: HTB85 osteosarcoma cells, drug combinations, stronger effect = higher value
# [17] = MDA-MB-436 breast carcinoma cell growth inhibition, synergistic combos for chromothripsis tumors, BGB or cisplatin combos (AID 1671458); conditions: MDA-MB-436 breast carcinoma growth inhibition, drug combinations, stronger effect = higher value;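 further: cells exposed for 96 hours; 0% = vehicle DMSO and 100% = killing by high DMSO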
# [18] = growth inhibition of BT084 medulloblastoma cells, cell-based, ICGC_MB145, cisplatin and BGB IC40 combos (AID 1671461; in the data active means inhibition above about 80%;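 further: cells exposed to drugs for 96 hours; 0% = vehicle DMSO and 100% = high DMSO full killing control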); conditions: drug combinations, stronger effect = higher value
# [19] = growth inhibition of RCMB18 medulloblastoma cells, cell-based, cisplatin and BGB IC40 combos (AID 1671462; in the data active means inhibition above about 80%;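 further: cells exposed to compound for four days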); conditions: stronger effect = higher value
# [20] = growth inhibition of CRL1545 osteosarcoma cells, cell-based, cisplatin and BGB IC20 combos (AID 1671464; in the data active means inhibition above about 80%;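 further: cells exposed to compound for 96 hours before readout; 0% = vehicle DMSO and 100% = high DMSO killing control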); conditions: stronger effect = higher value
# [21] = measured here: with BGB IC20 combination, at 0.5 µM
# [22] = measured here: with cisplatin IC20 combination, at 0.5 µM
compound,measurement,setting,value
NC(=O)CCCCC1CCSS1 (configuration not stated),luciferase signal,[1],44 AU (inactive)
NC(=O)C1(N2CCCCC2)CCN(CCCC(=O)c2ccc(F)cc2)CC1,luciferase signal,[1],52 AU (inactive)
CNCc1ccccc1,luciferase signal,[1],56 AU (inactive)
COc1cc(C(=O)NCCCCCC(=O)O)cc(OC)c1OC,luciferase signal,[1],36 AU (inactive)
O=C1OC2(c3ccc(O)cc3Oc3cc(O)ccc32)c2ccccc21,luciferase signal,[1],52 AU (inactive)
CC(O)(P(=O)(O)O)P(=O)(O)O,survival,[2],4.67 (inactive)
same,luciferase signal,[1],48 AU (inactive)
Cn1ccc2cc3c(cc21)CCN3C(=O)Nc1cccnc1,period change,[3],0.355 h (inactive)
same,inhibition,[4],-3% (inactive)
same,fluorescence ratio (interference),[5],0.9 (inactive)
same,outcome,[6],inactive
same,outcome,[7],inactive
same,outcome,[8],inactive
same,outcome,[9],inactive
same,outcome,[10],inactive
same,outcome,[11],inactive
CN(C(=O)c1c(O)c2ccccc2n(C)c1=O)c1ccccc1,outcome,[10],inactive
CCn1ccnc1CC1COc2ccccc2O1 (configuration not stated),period change,[3],0.33 h (inactive)
same,inhibition,[4],-4% (inactive)
same,fluorescence ratio (interference),[5],1 (inactive)
same,outcome,[11],inactive
COCC(=O)O[C@]1(CCN(C)CCCc2nc3ccccc3[nH]2)CCc2cc(F)ccc2[C@@H]1C(C)C,period change,[3],-0.16 h (inactive)
same,inhibition,[4],-2% (inactive)
same,fluorescence ratio (interference),[5],1 (inactive)
same,outcome,[11],inactive
CC1(CN2CCC(n3c(=O)[nH]c4ccccc43)CC2)OCc2ccccc2-n2cccc21 (configuration not stated),outcome,[6],inactive
same,outcome,[9],inactive
same,SSMD,[12],2.84
same,cell count,[12],7080
same,plate-normalised HSF1 focus index,[12],1.16 (inactive)
COCCOC(=O)C1=C(C)NC(C)=C(C(=O)OC/C=C/c2ccccc2)C1c1cccc([N+](=O)[O-])c1 (configuration not stated),inhibition,[4],-1% (inactive)
same,fluorescence ratio (interference),[5],1 (inactive)
same,outcome,[11],active
C[C@@H](CN1CC(=O)NC(=O)C1)N1CC(=O)NC(=O)C1,outcome,[6],inactive
same,outcome,[7],inactive
same,outcome,[8],inactive
same,inhibition,"[13]; at 0.5 µM, stronger effect = higher value",-25.4% (inactive)
same,inhibition,"[13]; measured here: combination with BGB IC20, at 0.005 µM",7.12%
same,inhibition,"[13]; measured here: combination with BGB IC40, at 0.005 µM",4.81%
same,inhibition,"[13]; measured here: combination with BGB IC40, at 0.05 µM",-36.6%
same,inhibition,"[13]; measured here: combination with cisplatin, at 0.5 µM, stronger effect = higher value",-24.5%
same,inhibition,"[13]; measured here: combination with cisplatin, at 5 µM, stronger effect = higher value",-14.8%
same,inhibition,"[14]; BGB combo, at 5 µM",79.1%
same,inhibition,[14]; at 0.5 µM,-24% (inactive)
same,inhibition,"[14]; cisplatin combo, at 5 µM",-19.4%
same,inhibition,[14]; [21],-11.3%
same,inhibition,[14]; [22],-36.9%
same,inhibition,"[14]; single agent, at 5 µM",13.8%
same,inhibition,"[15]; BGB IC20 combo, at 0.005 µM",-2.91%
same,inhibition,"[15]; BGB IC40 combo, at 0.005 µM",-23%
same,inhibition,"[15]; BGB IC40 combo, at 0.05 µM",11.5%
same,inhibition,[15]; at 0.5 µM,-30.5% (inactive)
same,inhibition,"[15]; cisplatin combo, at 0.05 µM",8.27%
same,inhibition,"[15]; cisplatin combo, at 0.5 µM",-19.9%
same,inhibition,"[15]; cisplatin combo, at 5 µM",-27.8%
same,inhibition,"[15]; measured here: 5 uM single agent, at 5 µM",-8.08%
same,inhibition,[16]; at 0.5 µM,-26.1% (inactive)
same,inhibition,"[16]; measured here: with BGB IC20, at 0.5 µM",-21.1%
same,inhibition,"[16]; measured here: with BGB IC20, at 5 µM",-21.1%
same,inhibition,"[16]; measured here: with cisplatin IC20, at 0.5 µM",-39.6%
same,inhibition,"[16]; measured here: with cisplatin IC20, at 5 µM",-43.4%
same,inhibition,"[16]; single agent, at 5 µM",-10%
same,inhibition,[17]; at 0.5 µM,-7.66% (inactive)
same,inhibition,"[17]; measured here: BGB combination, at 0.5 µM",2.41%
same,inhibition,"[17]; measured here: BGB combination, at 5 µM",-3.41%
same,inhibition,"[17]; measured here: cisplatin combination, at 0.5 µM",-18.8%
same,inhibition,"[17]; measured here: cisplatin combination, at 5 µM",-28.2%
same,inhibition,[18]; at 0.5 µM,-9.97% (inactive)
same,inhibition,"[18]; cisplatin combination, at 0.5 µM",-43.1%
same,inhibition,"[18]; cisplatin combination, at 5 µM",-2.65%
same,inhibition,"[18]; measured here: BGB IC40 combination 0.05 uM, at 0.05 µM",19.5%
same,inhibition,"[18]; single agent, at 5 µM",-11.9%
same,inhibition,[19]; at 0.5 µM,-20.1% (inactive)
same,inhibition,"[19]; cisplatin combo, at 5 µM",-55.6%
same,inhibition,"[19]; measured here: BGB IC40 combination, at 0.05 µM",-8.51%
same,inhibition,"[19]; measured here: combination with cisplatin, at 0.5 µM",-37.1%
same,inhibition,"[19]; single agent, at 5 µM",-16.8%
same,inhibition,[20]; at 0.5 µM,-44.1% (inactive)
same,inhibition,[20]; [21],-33.6%
same,inhibition,[20]; [22],-51.8%
same,inhibition,"[20]; single agent, at 0.05 µM",-57.8%
same,inhibition,"[20]; single agent, at 5 µM",-52.7%
